PubChem BioAssay (NCATS)
“And” between values parts separate entries of the source, which are not always exact repeats. Equal values may be shown once. Results filed as inconclusive are left out. The source made the active and inactive calls. Unless noted, the call rests on the fitted dose curve; in most records, active means well fitted curve in the direction sought with a large enough effect; inconclusive means small, poorly fitted or top-dose-only effect, or another doubt; inactive means no such curve, though single readings can be large; an effect the other way counts as inactive or inconclusive.

Tests used:
[1] = HTS Assay for Allosteric Antagonists of the Human D2 Dopamine Receptor: Hit Validation in HTRF (AID 624455);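 further: stable D1 dopamine receptor cell line scored for blocking the D1 response; on the % scale 0 is the no-effect control and ±100 the full control effect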
How it was run: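 Inhibition of the D1-mediated response is measured by HTRF in cells that stably express the D1 dopamine receptor. Compounds reaching this step are hits from calcium-flux antagonism testing at EC80 dopamine in inducible Hek293 Trex D2 cells.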

[2] = qHTS assay for small molecule agonists of the antioxidant response element (ARE) signaling pathway (AID 651741; active means well fitted activation curve with a large enough effect in the signal ratio; the % refers to the signal ratio; further: potency means the concentration at half of the fitted maximal effect; on activation: % of control where 0% means no effect)
How it was run: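 Reporter: beta-lactamase under ARE, stably in HepG2. Exposure: 16 h, 37 C, compounds delivered in DMSO by pin tool after 5 h cell preincubation. Readout: FRET substrate fluorescence after 2 h at RT.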

[3] = qHTS assay for small molecule activators of the p53 signaling pathway (AID 651743; active means well fitted activation curve with a large enough effect in the signal ratio, not every such curve was filed as active; the % refers to the signal ratio; further: potency means the concentration at half of the fitted maximal effect; on activation: series mostly up to about 92 µM; % of control where 0% means no effect); conditions: HCT-116 p53RE-bla, beta-lactamase FRET ratio, 16 h; activation: stronger effect = higher value
How it was run: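 Agonist-mode quantitative HTS in HCT-116 cells carrying a p53-response-element beta-lactamase reporter; 16 h compound treatment at 37 C, then FRET substrate loading for 2 h at room temperature and fluorescence read.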

[4] = qHTS assay for small molecule activators of the nuclear factor-kappa B (NF-kB) signaling pathway (AID 651749; active means well fitted activation curve with a large enough effect in the signal ratio; the % refers to the signal ratio; further: series mostly up to about 77 µM; % of control where 0% means no effect); conditions: NF-kB-bla ME-180 cells, beta-lactamase FRET ratio, 16 h; stronger effect = higher value
How it was run: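 Human ME-180 cervical cells with an NF-kB-bla construct; compounds added via 23 nL pin transfer, DMSO as vehicle; incubation 16 hr. Reporter activity measured by FRET disruption.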

[5] = qHTS assay for environmental chemicals that activate the Aryl hydrocarbon Receptor (AhR) signaling pathway (AID 651777); conditions: 1A2-DRE human hepatoma cells, luciferase, 24 h; activation: stronger effect = higher value; further: % of control where 0% means no effect; nearly all actives have a fitted effect of over 15% in size
How it was run: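 Human hepatoma 1A2-DRE cells, stably carrying a dioxin response element and CYP1A2 promoter driving luciferase, were exposed to compounds for 24 hr at 37 C and 5% CO2. Luciferase signal was then read after 30 min One-Glo at room temperature.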

[6] = molecular target: Peroxisome proliferator-activated receptor alpha (Homo sapiens) (UniProt Q07869); assay: qHTS assay for small molecule agonists of the peroxisome proliferator-activated receptor alpha (PPARalpha) signaling pathway (AID 651778); conditions: PathHunter PPARalpha complementation, chemiluminescence, 6 h; stronger effect = higher value; further: % of control where 0% means no effect
Peroxisome proliferator-activated receptor alpha (Homo sapiens), sequence (Q07869 whole entry, looked up): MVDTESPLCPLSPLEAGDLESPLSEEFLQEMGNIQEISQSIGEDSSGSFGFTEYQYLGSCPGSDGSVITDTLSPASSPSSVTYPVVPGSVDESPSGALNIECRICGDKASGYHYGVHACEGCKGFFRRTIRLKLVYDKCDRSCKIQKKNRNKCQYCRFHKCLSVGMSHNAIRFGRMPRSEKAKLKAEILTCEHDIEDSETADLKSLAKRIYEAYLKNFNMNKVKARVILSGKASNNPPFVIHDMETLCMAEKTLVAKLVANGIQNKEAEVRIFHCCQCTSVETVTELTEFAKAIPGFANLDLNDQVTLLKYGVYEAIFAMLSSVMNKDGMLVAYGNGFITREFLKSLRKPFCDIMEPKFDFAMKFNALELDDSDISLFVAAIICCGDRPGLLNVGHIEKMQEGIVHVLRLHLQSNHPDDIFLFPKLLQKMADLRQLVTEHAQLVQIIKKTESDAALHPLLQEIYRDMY
How it was run: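 Cells plated at 2,000/well and held overnight at 37 C, 5% CO2, then compound added by pin tool for 6 hr; after PathHunter detection reagent and 60 min at room temperature, chemiluminescence from enzyme complementation was read.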

[7] = molecular target: Arylsulfatase A (Homo sapiens) (UniProt P15289); assay: qHTS screen for enhancers of Arylsulfatase A (ASA1): LOPAC Validation Assay (AID 720538)
Arylsulfatase A (Homo sapiens), sequence (P15289 whole entry, looked up): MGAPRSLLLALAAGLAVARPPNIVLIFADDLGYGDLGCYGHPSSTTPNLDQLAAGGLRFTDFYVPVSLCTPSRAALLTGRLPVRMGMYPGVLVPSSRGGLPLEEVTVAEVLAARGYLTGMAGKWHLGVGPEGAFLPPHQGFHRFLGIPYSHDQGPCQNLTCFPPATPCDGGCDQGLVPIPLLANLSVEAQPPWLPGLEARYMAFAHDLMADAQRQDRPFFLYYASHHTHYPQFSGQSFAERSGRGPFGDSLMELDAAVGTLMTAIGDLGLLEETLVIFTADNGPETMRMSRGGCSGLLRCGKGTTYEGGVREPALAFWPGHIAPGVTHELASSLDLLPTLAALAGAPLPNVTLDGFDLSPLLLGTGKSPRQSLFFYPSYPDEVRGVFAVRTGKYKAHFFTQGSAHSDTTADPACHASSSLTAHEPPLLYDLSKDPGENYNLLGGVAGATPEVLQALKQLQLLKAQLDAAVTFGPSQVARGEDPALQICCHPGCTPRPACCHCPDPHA
How it was run: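 SV40-transformed fibroblasts from an MLD patient (ASA-I179S) were treated with compound for 48 h at 37 C. They were then lysed with 0.5 mM pNCS substrate (final) for 14 h at room temperature and stopped with NaOH; signal read by fluorescence (Ex 525/Em 598 nm), with increase denoting enhanced activity.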

[8] = qHTS for Activators of Parkin Expression: LOPAC Validation Assay (NLuc Reporter) (AID 720572;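 further: 0% = DMSO and 100% = positive control compound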)
How it was run: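 Cells harboring the Parkin-promoter coincidence reporter were treated for 24 h at seven concentrations. NLuc output was measured sequentially after the FLuc channel and scaled between DMSO and positive control values.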

[9] = qHTS for Activators of Parkin Expression: LOPAC Validation Assay (FLuc Reporter) (AID 720573;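 further: 0% = DMSO and 100% = positive control compounds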)
How it was run: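 Neuronal cell line stably expressing FLuc/NLuc coincidence reporter under the Parkin promoter, 1,500 cells/well, dosed 24 h after seeding in 7-point series for 24 h at 37 C. FLuc luminescence read; normalized to DMSO and positive control (100%).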

[10] = qHTS assay for small molecule agonists of the antioxidant response element (ARE) signaling pathway measured by Nrf2-dependant transcriptional activity - cell viability counter screen (AID 720653; active means well fitted curve in the direction sought with a large enough effect in the repeat runs; an effect the other way counts as inactive or inconclusive; further: on the % scale 0 is the no-effect control and ±100 the full control effect); conditions: ARE-bla HepG2 viability, CellTiter-Glo ATP luminescence, 16 h; max response: stronger effect = lower value
How it was run: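 ARE-bla HepG2 cells (2,000/well) rested 5 hrs at 37C/5% CO2, then exposed to compounds in DMSO for 16 hrs. Viability was read in the same wells as intracellular ATP by luminescence, 30 min at room temperature after reagent addition.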

[11] = molecular target: T1, Hexokinase-4 (Homo sapiens) + Glucokinase regulatory protein (Homo sapiens) (UniProt P35557+Q14397); assay: qHTS assay for inhibitors of recombinant human GCK-GKRP interaction: Diaphorase-coupled assay (AID 743205)
T1 sequence (P35557 whole entry, looked up): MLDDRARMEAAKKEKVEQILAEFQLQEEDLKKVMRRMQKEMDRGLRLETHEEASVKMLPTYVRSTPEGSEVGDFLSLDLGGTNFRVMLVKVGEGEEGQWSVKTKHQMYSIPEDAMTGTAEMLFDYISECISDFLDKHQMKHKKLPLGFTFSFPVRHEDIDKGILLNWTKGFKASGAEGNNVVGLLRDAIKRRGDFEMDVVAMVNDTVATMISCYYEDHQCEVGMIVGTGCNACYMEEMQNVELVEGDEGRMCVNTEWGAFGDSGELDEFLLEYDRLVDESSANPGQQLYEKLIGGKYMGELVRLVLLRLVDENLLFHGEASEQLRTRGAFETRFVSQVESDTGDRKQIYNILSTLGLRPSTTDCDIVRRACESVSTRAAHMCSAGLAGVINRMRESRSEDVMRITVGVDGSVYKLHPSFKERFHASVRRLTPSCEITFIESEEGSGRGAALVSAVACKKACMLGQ
T1 sequence (Q14397 whole entry, looked up): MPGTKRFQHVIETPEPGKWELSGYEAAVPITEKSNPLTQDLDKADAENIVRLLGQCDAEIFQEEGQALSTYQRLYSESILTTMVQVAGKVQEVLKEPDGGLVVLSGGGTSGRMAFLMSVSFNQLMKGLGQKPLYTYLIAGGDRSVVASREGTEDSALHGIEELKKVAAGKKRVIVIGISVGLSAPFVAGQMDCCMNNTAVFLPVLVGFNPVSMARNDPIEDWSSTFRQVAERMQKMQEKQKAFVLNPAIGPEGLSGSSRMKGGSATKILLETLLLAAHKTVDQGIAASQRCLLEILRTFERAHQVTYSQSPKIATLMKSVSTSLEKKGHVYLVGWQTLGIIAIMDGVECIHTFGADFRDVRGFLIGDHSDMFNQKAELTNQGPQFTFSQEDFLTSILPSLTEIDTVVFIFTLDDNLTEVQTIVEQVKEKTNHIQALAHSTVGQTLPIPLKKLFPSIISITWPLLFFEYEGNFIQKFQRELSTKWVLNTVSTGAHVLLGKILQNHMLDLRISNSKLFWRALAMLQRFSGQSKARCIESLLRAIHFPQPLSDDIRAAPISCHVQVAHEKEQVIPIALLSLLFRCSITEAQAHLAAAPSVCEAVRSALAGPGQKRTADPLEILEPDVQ
How it was run: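 Compounds pre-incubated 20 min with substrate, then 10 nM GST-GCK with 10 nM FLAG-GKRP added. GCK activity coupled via G6PDH and diaphorase to resorufin (5 mM glucose, 0.4 mM ATP, 0.15 mM NADP+, pH 7.6), read kinetically over 30 minutes at Ex 525/Em 590 nm.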

[12] = molecular target: T1, Hexokinase-4 (Homo sapiens) + Glucokinase regulatory protein (Homo sapiens); assay: qHTS assay for inhibitors of recombinant human GCK-GKRP interaction: ADP-Glo assay (AID 743206);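 further: plate controls were DMSO plus enzyme for no effect and no enzyme for full effect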
How it was run: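 Pin-transferred compounds meet a 15 nM GST-GCK/15 nM FLAG-GKRP/2 uM S6P mix (dispense concentrations). ATP is then added to 0.4 mM final with 5 mM glucose, and the reaction runs 60 min at room temperature. ADP is quantified luminescently.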

[13] = qHTS of Nrf2 Activators: LOPAC Validation (AID 624149); further: 0% is about no effect
How it was run: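 Cells (AREc32_Fluc) are plated at 1000 per well in OPTI-MEM containing 5% FBS and left overnight. Compounds are pinned in and incubated 24 hr at 37 deg C, and firefly luciferase is detected with Steady-Glo.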

[14] = qHTS for compounds that reverse cellular toxicity of Amyloid beta (A-beta) peptide in yeast: LOPAC Validation Assay (AID 720559);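 further: plate controls were DMSO for no effect and equimolar ferric chloride plus clioquinol rescue for full effect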
How it was run: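 Yeast expressing toxic A-beta grown with pinned compounds at 30 C for 48 hr. Growth measured as absorbance at 600 nm; data normalized to DMSO and to an equimolar FeCl3/clioquinol mixture as positive control.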

[15] = qHTS assay for small molecule disruptors of the mitochondrial membrane potential - 5 hr assay (AID 651755; calls by dose curve; further: on the % scale 0 is the no-effect control and ±100 the full control effect; nearly all actives have a fitted effect of over 40% in size)
How it was run: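 Seed HepG2 overnight, add compound, incubate 5 hr at 37C and 5% CO2, stain 30 min with Mito-MPS, then measure monomer (490/535 nm) and aggregate (540/590 nm) fluorescence.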

[16] = molecular target: Tumor necrosis factor (Homo sapiens) (UniProt P01375); assay: qHTS assay to identify small molecules that stimulate Tumor Necrosis Factor-alpha (TNF-alpha) secretion (AID 651757; active means well fitted curve in the direction sought with a large enough effect in the signal ratio; the % refers to the signal ratio; further: 0% is about no effect)
Tumor necrosis factor (Homo sapiens), sequence (P01375 whole entry, looked up): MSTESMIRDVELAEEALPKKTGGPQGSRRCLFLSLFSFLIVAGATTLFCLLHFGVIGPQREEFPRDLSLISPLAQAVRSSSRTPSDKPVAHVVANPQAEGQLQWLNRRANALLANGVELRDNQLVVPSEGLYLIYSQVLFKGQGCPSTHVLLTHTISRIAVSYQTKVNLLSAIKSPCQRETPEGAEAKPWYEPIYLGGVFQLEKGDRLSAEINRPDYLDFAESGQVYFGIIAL
How it was run: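 Human monocytic THP-1 cells are plated, treated with compound and held at 37 C for 17 hrs. Labeled anti-TNF-alpha antibody mixture is then added; after 3 hr at room temperature, TR-FRET signal reports secreted TNF-alpha.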

[17] = qHTS assay to identify small molecules that stimulate interleukin-8 (IL-8) secretion (AID 651758; active means well fitted activation curve with a large enough effect in the signal ratio; the % refers to the signal ratio; further: 0% is about no effect)
How it was run: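 Quantitative HTS in THP-1 monocytic cells at 2000 cells per well, with 16 hrs compound incubation at 37 C. IL-8 in the medium was then quantified by HTRF immunoassay, read after 1-3 hrs at room temperature.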

[18] = molecular target: Nuclear receptor ROR-gamma (Homo sapiens) (UniProt P51449); assay: qHTS assay for small molecule antagonists of the retinoid-related orphan receptor gamma (ROR-gamma) signaling pathway (AID 651802); further: nearly all actives have a fitted effect of over 60% in size; further: potency means the concentration at half of the fitted maximal effect
Nuclear receptor ROR-gamma (Homo sapiens), sequence (P51449 whole entry, looked up): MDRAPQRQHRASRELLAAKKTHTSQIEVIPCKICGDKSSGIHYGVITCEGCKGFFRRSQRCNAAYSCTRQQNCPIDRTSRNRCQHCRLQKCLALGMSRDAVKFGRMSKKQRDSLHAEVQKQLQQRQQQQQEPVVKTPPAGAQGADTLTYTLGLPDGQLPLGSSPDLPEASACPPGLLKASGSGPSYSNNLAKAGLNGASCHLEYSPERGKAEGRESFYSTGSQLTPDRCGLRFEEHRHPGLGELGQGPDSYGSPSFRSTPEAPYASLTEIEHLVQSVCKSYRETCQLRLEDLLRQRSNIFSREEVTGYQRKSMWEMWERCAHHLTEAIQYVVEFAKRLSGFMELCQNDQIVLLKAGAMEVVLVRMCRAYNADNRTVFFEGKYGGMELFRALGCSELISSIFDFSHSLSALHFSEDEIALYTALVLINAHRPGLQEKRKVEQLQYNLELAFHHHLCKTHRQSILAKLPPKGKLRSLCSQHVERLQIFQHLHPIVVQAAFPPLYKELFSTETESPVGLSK
How it was run: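 Steps: cells dispensed; compound or DMSO transferred by pin tool; doxycycline added to induce the ROR response element-driven luciferase; plates held 16hr at 37C; ONE-Glo added and luminescence measured.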

[19] = qHTS assay for small molecule agonists of the antioxidant response element (ARE) signaling pathway measured by Nrf2-dependant transcriptional activity (AID 720636; active means well fitted curve in the direction sought with a large enough effect in the repeat runs; an effect the other way counts as inactive or inconclusive; further: % of control where 0% means no effect)
How it was run: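 ARE-luc HepG2 cells carrying an Nrf2-responsive luciferase reporter were plated in medium with 1% dialyzed FBS, left 6 hr at 37 C to attach, then exposed to compound for 16 hr. Luciferase luminescence was read after ONE-Glo addition.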

[20] = qHTS assay for small molecule antagonists of the retinoid-related orphan receptor gamma (ROR-gamma) signaling pathway - cell viability counter screen (AID 720652; active means well fitted curve in the direction sought with a large enough effect in the repeat runs; an effect the other way counts as inactive or inconclusive;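 further: compound exposure lasted 16 hr before ATP read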; further: potency means the concentration at half of the fitted maximal effect)
How it was run: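 Steps: seed CHO cells bearing TET-inducible ROR and ROR response element-luciferase; rest 5 hr at 37 C; add compound, then doxycycline; incubate 16 hr; add CellTiter-Glo and read luminescence as ATP-based viability.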

O=C(O)c1cc[c]([Hg][Cl])cc1
active: Potency [2] 30.6 µM
inactive: Potency [1] | activation [3] 10.2% | activation [4] 4.33% | activation [5] -2.48% | max response [6] -9.79% | Potency [7] | Potency [8] | outcome [9] | max response [10] 8.27% | Potency [11] | outcome [12]

CCCN(CCC)CCc1ccc(O)c(O)c1
inactive: Potency [13] | outcome [14] | outcome [9] | Potency [11] | outcome [12]

Cc1cc([C@@H]2CCCN2C)on1
inactive: Potency [13] | outcome [14] | Potency [8] | outcome [9] | Potency [11] | outcome [12]

C=CCN=C=S
inactive: Potency [2] | activation [3] -0.403% | activation [4] -1.41% | Potency [15] | outcome [16] | Potency [17] | activation [5] 0.264% | max response [6] -1.57% | Potency [18] | Potency [19] | max response [10] 9.92%

COc1ccc(OC)c(C(O)C(C)N)c1 (configuration not stated)
inactive: Potency [13] | Potency [8] | outcome [9] | Potency [11] | outcome [12]

C=CCN1CCC23c4c5ccc(O)c4O[C@H]2C(=O)CC[C@@]3(O)C1C5 (some centres not stated)
inactive: Potency [13] | Potency [7] | Potency [8] | outcome [9] | Potency [11] | outcome [12]

ClC(Cl)(Cl)Cl
inactive: Potency [2] | activation [3] -0.523% and 1.98% | activation [4] 2.09% and -0.921% | Potency [15] | outcome [16] | Potency [17] | activation [5] -0.636% and 0.214% | max response [6] -1.24% and -4.01% | Potency [18] | Potency [19] | Potency [20] | max response [10] 14.9% and -6.99%

[O]=[Cr](=[O])([OH])[O][Cr](=[O])(=[O])[OH]
inactive: activation [4] 1.49% and -0.838% and 3.86% | Potency [15] | outcome [16] | Potency [17] | activation [5] 0.789% and 0.878% and -0.644% | max response [6] -2.4% and -2.51% and -6.59% | Potency [19] | max response [10] -23.9%
active: Potency [2] 7.5 µM | Potency [3] 22.4 µM and 15.8 µM and 7.94 µM | Potency [18] 33.5 µM and 16.8 µM | Potency [20] 11.9 µM

CCCN1CCc2cc(O)cc3c2[C@H]1Cc1ccc(O)c(O)c1-3
inactive: Potency [13] | Potency [8] | outcome [9] | Potency [11] | outcome [12]

CCCCCCC(C)(C)c1ccc([C@@H]2C[C@H](O)CC[C@H]2CCCO)c(O)c1
inactive: Potency [13] | outcome [14] | Potency [8] | outcome [9] | Potency [11] | outcome [12]

Clc1ccc(N2CC3CCC(C2)N3)nn1
inactive: Potency [13] | outcome [14] | Potency [8] | outcome [9] | Potency [11] | outcome [12]

CN1CCc2cc(O)cc3c2[C@H]1Cc1ccc(O)c(O)c1-3
inactive: Potency [13] | outcome [14] | Potency [8] | outcome [9] | Potency [11] | outcome [12]

COC1=CC(=O)O[C@@H](/C=C/c2ccccc2)C1
active: Potency [2] 5.31 µM
inactive: activation [3] -5.52% | activation [4] -0.734% | Potency [15] | outcome [16] | activation [5] 1.75% | max response [6] -0.906% | Potency [18] | Potency [19] | Potency [20] | max response [10] 4.02%

COc1cc(CC(C)N)c(OC)cc1I (configuration not stated)
inactive: Potency [13] | Potency [7] | outcome [9] | Potency [11] | outcome [12]

CC(N)c1cccc(Cl)c1Cl (configuration not stated)
inactive: Potency [13] | outcome [14] | outcome [9] | Potency [11] | outcome [12]

[O]=[Cd]
inactive: Potency [2] | activation [3] 1.29% | activation [4] -0.74% | Potency [15] | outcome [16] | activation [5] 0.231% | max response [6] -1.92% | Potency [18] | Potency [19] | Potency [20] | max response [10] -0.962%

COc1ccc2c(c1)c(CCN1CCOCC1)c(C)n2C(=O)c1cccc(Cl)c1Cl
inactive: Potency [13] | outcome [14] | outcome [9] | Potency [11] | outcome [12]

ClC=C(Cl)Cl
inactive: Potency [2] | activation [3] -0.563% and 7.22% | activation [4] -0.987% and 0.875% | Potency [15] | outcome [16] | activation [5] 3.37% and -2.62% | max response [6] -8.59% and -1.74% | Potency [18] | Potency [19] | Potency [20] | max response [10] -6.12% and -5.8%

N#C/C(=C/c1ccc(O)c(O)c1)C(N)=S
inactive: Potency [13] | Potency [7] | Potency [8] | outcome [9] | Potency [11] | outcome [12]

CC(=O)NBr
inactive: Potency [13] | outcome [14] | Potency [8] | outcome [9] | Potency [11] | outcome [12]

COc1ccc2[nH]cc(CCN)c2c1
inactive: Potency [13] | Potency [7] | outcome [9] | Potency [11] | outcome [12]

ClC1C(Cl)C(Cl)C(Cl)C(Cl)C1Cl (configuration not stated)
inactive: Potency [2] | activation [3] -1.74% [middle of 4 runs] | activation [4] -1.15% [middle of 4 runs] | activation [5] 1.78% [middle of 4 runs] | max response [6] 1.56% [middle of 4 runs] | Potency [19] | max response [10] -5.28% [middle of 4 runs]

O=C(NCNC(=O)NC1C(=O)NC(=O)N1CO)NC1C(=O)NC(=O)N1CO (configuration not stated)
inactive: Potency [2] | activation [3] -1.04% | max response [6] -1.19% | Potency [19] | max response [10] 1.81%

O=c1[nH]c(=O)n(Cl)c(=O)n1Cl
inactive: Potency [2] | activation [5] -2.06% | max response [6] 3.21% | Potency [19] | max response [10] -11%

O=CC=O
inactive: Potency [15] | outcome [16] | activation [5] -1.42% | max response [6] -5.03% | Potency [18] | Potency [19] | Potency [20] | max response [10] 0.354%
